Of roughly 8,800 targets only a part is listed; those with a hit were picked by preference. About 0.5% of all pairs of compound and target were hits. Unmarked numbers belong to inactive results.
Legend:
Assay in all cases: log2 fold change, soluble protein after heating vs DMSO (PISA); higher = thermal stabilisation; K562 lysate, 10 uM; active = over 0.2 and 3.5 SD of the protein, either way, in both replicates (recomputed)
[1] = compound: CS(=O)(=O)CCNCc1ccc(-c2ccc3ncnc(Nc4ccc(OCc5cccc(F)c5)c(Cl)c4)c3c2)o1 [lapatinib]
How it was run: (§1)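 Pellets of K562 cells were dounce-homogenised in PBS pH 7.4 with 1 mM MgCl2, and the crude extract was held at 1 mg/mL protein for a 30 min treatment with 10 μM compound. Aliquots were heated for 3 min over 48°C-58°C and pooled before NP-40 was added to 0.5% at 4°C. The supernatant from 21,000xg for 90 min was quantified by TMTpro 16plex LC-MS/MS with channel sums equalised. Values are reported from duplicates as log-two fold change in thermal stability relative to solvent controls.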

[2] = compound: CS(=O)(=O)N1CCN(Cc2cc3nc(-c4cccc5[nH]ncc45)nc(N4CCOCC4)c3s2)CC1 [pictilisib]
How it was run: as §1

[3] = compound: C[C@@H](Oc1cc(-c2cnn(C3CCNCC3)c2)cnc1N)c1c(Cl)ccc(F)c1Cl [crizotinib]
How it was run: as §1

[4] = compound: C[C@H](C1=CC=C(C=C1)C(=O)NC2=C3C=CNC3=NC=C2)N
How it was run: as §1

[5] = compound: C[C@H](Nc1ncnc2nc[nH]c12)c1cc2cccc(Cl)c2c(=O)n1-c1ccccc1 [duvelisib]
How it was run: as §1

[6] = compound: Cc1cc(Nc2cc(CN3CCOCC3)c3nc(C)c(Cc4ccc(Cl)cc4F)n3n2)n[nH]1 [gandotinib]
How it was run: as §1

[7] = compound: Cc1cc(Nc2cc(N3CCN(C)CC3)nc(Sc3ccc(NC(=O)C4CC4)cc3)n2)n[nH]1 [tozasertib]
How it was run: as §1

[8] = compound: Cc1ccc(-n2nc(C(C)(C)C)cc2NC(=O)Nc2ccc(OCCN3CCOCC3)c3ccccc23)cc1 [doramapimod]
How it was run: as §1

[9] = compound: Cc1ccc(NC(=O)c2ccc(CN3CC[C@H](N(C)C)C3)c(C(F)(F)F)c2)cc1Nc1nccc(-c2cncnc2)n1 [bafetinib]
How it was run: as §1

[10] = compound: Cc1cccc(CC(=O)N2CCc3c2ccc(-c2cn(C)c4ncnc(N)c24)c3F)n1
How it was run: as §1

[11] = compound: Cc1cn(-c2cc(NC(=O)c3ccc(C)c(Nc4nccc(-c5cccnc5)n4)c3)cc(C(F)(F)F)c2)cn1 [nilotinib]
How it was run: as §1

[12] = compound: Cc1nc(Nc2n[nH]c3c2CN(C(=O)N[C@H](CN(C)C)c2ccccc2)C3(C)C)c2sccc2n1
How it was run: as §1

[13] = compound: Cc1nc(Nc2ncc(C(=O)Nc3c(C)cccc3Cl)s2)cc(N2CCN(CCO)CC2)n1 [dasatinib]
How it was run: as §1

[14] = compound: Cc1ncc(-c2ccnc(Nc3ccc(S(C)(=O)=O)cc3)n2)n1C(C)C
How it was run: as §1

[15] = compound: Cn1cc(-c2ccc3c(c2)CCN3C(=O)Cc2cccc(C(F)(F)F)c2)c2c(N)ncnc21
How it was run: as §1

[16] = compound: Cn1cc(CNCC2CCN(c3ncc(C(=O)NO)cn3)CC2)c2ccccc21 [quisinostat]
How it was run: as §1

[17] = compound: Cn1cncc1[C@@](N)(c1ccc(Cl)cc1)c1ccc2c(c1)c(-c1cccc(Cl)c1)cc(=O)n2C [tipifarnib]
How it was run: as §1

[18] = compound: NC(=O)Nc1cc(-c2cccc(F)c2)sc1C(=O)N[C@H]1CCCNC1
How it was run: as §1

[19] = compound: NC(=O)c1cnc(N[C@@H]2CCCC[C@@H]2N)nc1Nc1cccc(-n2nccn2)c1
How it was run: as §1

[20] = compound: NC1(c2ccc(-c3nc4ccn5c(=O)[nH]nc5c4cc3-c3ccccc3)cc2)CCC1
How it was run: as §1

Chain of UniProt O95319 (O95319 whole entry, looked up): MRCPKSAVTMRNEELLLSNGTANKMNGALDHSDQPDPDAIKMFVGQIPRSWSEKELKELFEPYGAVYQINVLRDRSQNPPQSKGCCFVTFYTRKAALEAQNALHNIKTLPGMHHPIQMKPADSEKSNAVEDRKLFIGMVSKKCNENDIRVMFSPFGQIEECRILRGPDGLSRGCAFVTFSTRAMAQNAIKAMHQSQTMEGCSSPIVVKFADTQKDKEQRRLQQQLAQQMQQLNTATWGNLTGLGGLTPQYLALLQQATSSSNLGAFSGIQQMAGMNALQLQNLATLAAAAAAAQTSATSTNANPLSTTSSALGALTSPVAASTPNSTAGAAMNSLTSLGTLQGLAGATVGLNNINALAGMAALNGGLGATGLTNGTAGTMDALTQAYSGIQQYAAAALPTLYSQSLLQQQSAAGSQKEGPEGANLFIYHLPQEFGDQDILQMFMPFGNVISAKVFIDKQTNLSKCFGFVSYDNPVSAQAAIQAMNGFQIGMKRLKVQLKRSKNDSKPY
Chain of UniProt Q8N5S9 (Q8N5S9 whole entry, looked up): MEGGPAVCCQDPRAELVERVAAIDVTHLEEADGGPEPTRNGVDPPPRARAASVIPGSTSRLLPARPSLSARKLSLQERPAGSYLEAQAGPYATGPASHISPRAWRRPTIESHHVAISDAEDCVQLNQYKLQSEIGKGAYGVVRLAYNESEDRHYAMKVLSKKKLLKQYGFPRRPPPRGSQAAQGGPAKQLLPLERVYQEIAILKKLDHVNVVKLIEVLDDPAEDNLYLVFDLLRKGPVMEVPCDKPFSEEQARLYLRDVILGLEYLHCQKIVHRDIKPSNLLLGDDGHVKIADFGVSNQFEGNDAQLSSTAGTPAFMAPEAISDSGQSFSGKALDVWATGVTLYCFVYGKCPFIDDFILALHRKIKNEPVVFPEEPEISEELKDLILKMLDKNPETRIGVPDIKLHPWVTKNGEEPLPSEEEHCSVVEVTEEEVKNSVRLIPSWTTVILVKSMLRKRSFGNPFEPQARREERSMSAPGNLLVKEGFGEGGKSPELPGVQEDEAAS
Chain of UniProt Q9H3K6 (Q9H3K6 whole entry, looked up): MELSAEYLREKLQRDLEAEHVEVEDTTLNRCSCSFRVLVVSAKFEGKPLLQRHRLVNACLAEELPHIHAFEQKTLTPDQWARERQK
Chain of UniProt Q9Y2V2 (Q9Y2V2 whole entry, looked up): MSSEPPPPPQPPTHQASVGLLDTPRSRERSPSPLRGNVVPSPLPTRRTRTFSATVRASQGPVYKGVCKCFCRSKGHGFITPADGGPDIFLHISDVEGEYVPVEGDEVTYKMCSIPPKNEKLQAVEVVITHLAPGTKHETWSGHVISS
Chain of UniProt Q96RR4 (Q96RR4 whole entry, looked up): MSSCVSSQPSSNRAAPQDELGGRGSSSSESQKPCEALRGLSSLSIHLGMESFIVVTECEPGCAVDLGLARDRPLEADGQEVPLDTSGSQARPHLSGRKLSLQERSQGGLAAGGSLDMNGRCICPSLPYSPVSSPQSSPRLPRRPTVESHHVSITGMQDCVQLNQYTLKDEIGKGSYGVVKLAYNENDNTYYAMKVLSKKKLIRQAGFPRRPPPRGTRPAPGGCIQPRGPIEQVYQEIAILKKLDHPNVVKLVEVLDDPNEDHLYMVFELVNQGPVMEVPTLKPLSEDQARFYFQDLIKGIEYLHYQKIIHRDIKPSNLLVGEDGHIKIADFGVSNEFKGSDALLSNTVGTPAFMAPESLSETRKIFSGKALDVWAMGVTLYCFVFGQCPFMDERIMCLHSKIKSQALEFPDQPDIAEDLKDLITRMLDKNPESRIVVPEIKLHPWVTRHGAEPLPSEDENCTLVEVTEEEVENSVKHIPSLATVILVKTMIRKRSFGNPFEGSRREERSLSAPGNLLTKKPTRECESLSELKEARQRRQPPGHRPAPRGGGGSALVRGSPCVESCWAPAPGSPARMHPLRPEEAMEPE
Chain of UniProt Q9NSG2 (Q9NSG2 whole entry, looked up): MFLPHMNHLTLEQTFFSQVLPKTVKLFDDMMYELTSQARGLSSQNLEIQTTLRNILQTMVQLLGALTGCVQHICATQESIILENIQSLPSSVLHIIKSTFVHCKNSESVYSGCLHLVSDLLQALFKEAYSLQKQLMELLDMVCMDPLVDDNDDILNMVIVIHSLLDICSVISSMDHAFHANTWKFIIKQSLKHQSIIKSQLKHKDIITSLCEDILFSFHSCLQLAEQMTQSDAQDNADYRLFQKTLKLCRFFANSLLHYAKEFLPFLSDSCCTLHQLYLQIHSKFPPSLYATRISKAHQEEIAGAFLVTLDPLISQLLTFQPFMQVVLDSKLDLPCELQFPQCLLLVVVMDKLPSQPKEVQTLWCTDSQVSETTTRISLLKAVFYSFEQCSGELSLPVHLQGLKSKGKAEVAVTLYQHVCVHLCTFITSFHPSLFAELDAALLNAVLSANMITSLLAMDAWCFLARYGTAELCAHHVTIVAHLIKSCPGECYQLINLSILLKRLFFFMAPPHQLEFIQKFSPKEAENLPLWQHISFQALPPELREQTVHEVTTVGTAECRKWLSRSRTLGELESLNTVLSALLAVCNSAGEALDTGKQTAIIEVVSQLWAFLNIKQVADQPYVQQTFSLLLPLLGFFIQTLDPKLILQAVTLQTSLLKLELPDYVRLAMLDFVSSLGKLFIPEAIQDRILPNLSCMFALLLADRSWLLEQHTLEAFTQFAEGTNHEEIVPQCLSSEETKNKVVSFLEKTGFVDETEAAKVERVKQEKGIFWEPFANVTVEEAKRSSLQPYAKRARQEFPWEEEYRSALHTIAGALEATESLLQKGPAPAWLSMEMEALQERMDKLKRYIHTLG
Chain of UniProt Q9BXL7 (Q9BXL7 whole entry, looked up): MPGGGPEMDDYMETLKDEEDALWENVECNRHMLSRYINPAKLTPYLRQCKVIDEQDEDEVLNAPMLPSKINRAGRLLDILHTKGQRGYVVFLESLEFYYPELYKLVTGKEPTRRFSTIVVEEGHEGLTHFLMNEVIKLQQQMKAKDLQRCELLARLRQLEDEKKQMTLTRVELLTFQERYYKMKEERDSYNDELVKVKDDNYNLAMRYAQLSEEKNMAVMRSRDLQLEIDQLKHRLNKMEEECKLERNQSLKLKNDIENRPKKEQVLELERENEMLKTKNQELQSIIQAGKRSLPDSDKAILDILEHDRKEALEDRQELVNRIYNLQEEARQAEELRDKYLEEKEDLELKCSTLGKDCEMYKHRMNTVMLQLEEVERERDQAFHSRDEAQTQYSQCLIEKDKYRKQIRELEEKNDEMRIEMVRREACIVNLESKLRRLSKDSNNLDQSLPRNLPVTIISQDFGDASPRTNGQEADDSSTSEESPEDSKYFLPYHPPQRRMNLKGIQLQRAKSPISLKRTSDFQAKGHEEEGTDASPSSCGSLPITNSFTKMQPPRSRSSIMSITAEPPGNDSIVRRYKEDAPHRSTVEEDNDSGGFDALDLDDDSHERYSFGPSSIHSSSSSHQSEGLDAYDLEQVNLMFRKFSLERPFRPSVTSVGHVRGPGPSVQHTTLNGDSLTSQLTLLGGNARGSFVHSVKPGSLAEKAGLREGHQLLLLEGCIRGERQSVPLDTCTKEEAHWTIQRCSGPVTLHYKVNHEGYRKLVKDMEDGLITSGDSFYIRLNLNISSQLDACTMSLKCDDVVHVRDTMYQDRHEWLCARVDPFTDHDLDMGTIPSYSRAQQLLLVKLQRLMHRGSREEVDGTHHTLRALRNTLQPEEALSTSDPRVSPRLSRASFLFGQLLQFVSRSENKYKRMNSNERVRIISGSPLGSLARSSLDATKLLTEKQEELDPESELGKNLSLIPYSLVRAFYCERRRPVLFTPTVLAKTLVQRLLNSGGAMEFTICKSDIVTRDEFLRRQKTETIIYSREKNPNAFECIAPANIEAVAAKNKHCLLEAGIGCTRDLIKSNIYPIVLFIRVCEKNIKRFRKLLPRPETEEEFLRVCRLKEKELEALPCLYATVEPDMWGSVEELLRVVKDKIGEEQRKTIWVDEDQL
Chain of UniProt Q8N4J0 (Q8N4J0 whole entry, looked up): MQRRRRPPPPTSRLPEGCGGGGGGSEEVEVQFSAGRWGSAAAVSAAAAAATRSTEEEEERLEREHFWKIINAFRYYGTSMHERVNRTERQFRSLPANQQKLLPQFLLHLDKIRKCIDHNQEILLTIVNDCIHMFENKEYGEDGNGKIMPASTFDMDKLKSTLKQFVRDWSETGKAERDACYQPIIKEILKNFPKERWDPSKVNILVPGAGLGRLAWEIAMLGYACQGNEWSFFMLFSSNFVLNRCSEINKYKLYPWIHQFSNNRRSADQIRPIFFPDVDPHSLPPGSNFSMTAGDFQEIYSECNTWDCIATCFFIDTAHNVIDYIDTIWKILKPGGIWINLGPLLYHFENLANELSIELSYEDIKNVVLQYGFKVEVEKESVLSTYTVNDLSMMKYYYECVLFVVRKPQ
Chain of UniProt Q86WR0 (Q86WR0 whole entry, looked up): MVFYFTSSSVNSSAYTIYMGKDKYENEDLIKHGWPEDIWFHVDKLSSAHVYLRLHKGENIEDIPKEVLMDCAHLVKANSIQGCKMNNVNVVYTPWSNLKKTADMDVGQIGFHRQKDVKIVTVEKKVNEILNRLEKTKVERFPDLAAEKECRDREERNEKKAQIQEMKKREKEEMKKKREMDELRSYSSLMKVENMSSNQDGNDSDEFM
Chain of UniProt Q9NW68 (Q9NW68 whole entry, looked up): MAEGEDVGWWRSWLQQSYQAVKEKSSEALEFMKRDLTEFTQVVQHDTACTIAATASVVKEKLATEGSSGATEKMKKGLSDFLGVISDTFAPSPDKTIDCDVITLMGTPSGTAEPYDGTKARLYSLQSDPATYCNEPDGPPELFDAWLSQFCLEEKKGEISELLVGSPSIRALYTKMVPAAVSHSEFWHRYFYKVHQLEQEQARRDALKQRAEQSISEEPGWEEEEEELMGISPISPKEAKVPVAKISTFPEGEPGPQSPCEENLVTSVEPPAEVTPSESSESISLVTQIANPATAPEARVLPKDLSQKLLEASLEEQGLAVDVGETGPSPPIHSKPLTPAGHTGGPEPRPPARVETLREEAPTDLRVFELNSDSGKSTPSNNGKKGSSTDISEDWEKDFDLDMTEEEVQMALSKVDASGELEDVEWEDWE

Target | log2 fold change [1] | log2 fold change [2] | log2 fold change [3] | log2 fold change [4] | log2 fold change [5] | log2 fold change [6] | log2 fold change [7] | log2 fold change [8] | log2 fold change [9] | log2 fold change [10] | log2 fold change [11] | log2 fold change [12] | log2 fold change [13] | log2 fold change [14] | log2 fold change [15] | log2 fold change [16] | log2 fold change [17] | log2 fold change [18] | log2 fold change [19] | log2 fold change [20]
CAMKK1 isoform 2 (UniProt Q8N5S9) | 0.061 | -0.074 | -0.023 | 0.032 | -0.069 | 0.424 (active) | -0.067 | 0.016 | -0.021 | -0.033 | -0.013 | 0.144 | 0.05 | 0.064 | 0.189 | -0.072 | -0.064 | 0.047 | -0.002 | 0.007
CARD11 (UniProt Q9BXL7) | 0.001 | -0.287 (active) | -0.018 | -0.025 | 0.029 | -0.035 | -0.021 | 0.028 | -0.059 | 0.038 | -0.047 | 0.04 | -0.053 | 0.043 | 0.004 | -0.031 | -0.015 | 0.025 | 0.048 | 0.009
CELF2 isoform 3 (UniProt O95319) | 0.039 | 0.032 | 0.072 | 0.104 | -0.001 | -0.052 | 0.017 | -0.579 (active) | -0.042 | -0.124 | 0.054 | 0.038 | -0.015 | -0.028 | -0.043 | 0.036 | -0.129 | -0.037 | -0.021 | 0.068
CAMKK2 (UniProt Q96RR4) | -0.018 | 0.006 | 0.108 | 0.023 | 0.058 | 0.257 (active) | -0.055 | 0.031 | 0.018 | -0.056 | -0.038 | 0.176 | 0.031 | 0.028 | 0.023 | -0.01 | -0.037 | 0.1 | -0.046 | 0
CARHSP1 (UniProt Q9Y2V2) | -0.014 | -0.08 | 0.011 | -0.053 | 0.003 | 0.047 | 0.003 | -0.012 | -0.033 | 0.019 | 0.037 | -0.037 | 0.017 | -0.004 | -0.04 | -0.006 | 0.035 | -0.034 | -0.026 | -0.001
BOLA2 (UniProt Q9H3K6) | -0.038 | -0.035 | 0.02 | 0.46 (active) | 0.03 | -0.088 | 0.069 | 0.033 | 0.094 | -0.064 | 0.039 | -0.036 | -0.002 | -0.021 | 0.009 | 0.063 | 0.01 | -0.042 | -0.013 | 0.096
BSDC1 (UniProt Q9NW68) | 0.088 | -0.055 | 0.012 | -0.052 | 0.016 | 0.312 (active) | -0.005 | 0.098 | -0.012 | 0.019 | 0.016 | -0.009 | 0.018 | 0.027 | -0.018 | -0.024 | -0.093 | 0.003 | -0.023 | 0.016
CCDC25 (UniProt Q86WR0) | -0.028 | -0.001 | -0.015 | 0.487 (active) | 0.011 | -0.062 | -0.021 | 0.065 | 0.008 | -0.095 | 0.016 | -0.023 | -0.043 | -0.021 | -0.013 | -0.039 | 0.002 | 0 | 0.024 | -0.031
BPHL (UniProt Q86WA6) | -0.099 | -0.366 (active) | 0.099 | 0.051 | 0.061 | -0.077 | 0.034 | -0.003 | 0.132 | -0.058 | -0.049 | 0.084 | 0.008 | -0.043 | 0.055 | -0.02 | 0.01 | -0.03 | 0.016 | 0.022
BMS1 (UniProt Q14692) | -0.029 | -0.052 | -0.058 | -0.018 | -0.036 | 0.043 | 0.018 | 0.047 | -0.032 | 0.045 | 0.024 | 0.024 | -0.02 | -0.045 | -0.01 | -0.097 | 0 | 0.006 | 0.015 | -0.019
BORCS5 (UniProt Q969J3) | 0.015 | 0.096 | -0.002 | 0.037 | 0.037 | -0.038 | 0.007 | -0.011 | -0.042 | -0.006 | 0.064 | -0.021 | -0.025 | 0.082 | -0.003 | -0.017 | -0.061 | -0.017 | -0.029 | -0.009
CBX5 (UniProt P45973) | 0.06 | 0.024 | -0.023 | -0.187 | -0.036 | 0.077 | 0.006 | 0.006 | -0.001 | 0.064 | 0.014 | 0.011 | 0.028 | 0.052 | -0.017 | -0.09 | -0.024 | 0.014 | -0.004 | 0.007
ATP2B4 (UniProt P23634) | -0.022 | -0.018 | 0.018 | -0.166 | 0.053 | 0.082 | 0.046 | 0.049 | -0.125 | 0.221 (active) | -0.05 | 0.098 | -0.031 | 0.003 | 0.021 | 0.164 | -0.028 | -0.019 | 0.019 | 0.008
CELF1 isoform 4 (UniProt Q92879) | 0.011 | 0.023 | 0.032 | 0.021 | -0.036 | -0.028 | 0.019 | -0.605 (active) | -0.09 | -0.018 | -0.022 | 0.042 | -0.025 | 0 | 0 | 0.021 | -0.013 | 0.037 | 0.033 | 0.067
CARNMT1 (UniProt Q8N4J0) | 0.01 | -0.029 | -0.131 | -0.354 (active) | 0.018 | 0.038 | -0.04 | 0.01 | -0.078 | 0.181 | 0.019 | -0.016 | 0.003 | -0.019 | 0.006 | -0.173 | 0.011 | 0.004 | 0.019 | -0.023
C1orf112 (UniProt Q9NSG2) | 0.018 | -0.004 | -0.055 | -0.073 | -0.035 | 0.232 | -0.091 | 0.021 | 0.005 | 0.279 (active) | 0.089 | -0.015 | -0.102 | 0.017 | 0.05 | -0.1 | -0.046 | 0.036 | -0.03 | -0.007

Reference: the supplement of paper PMC10849652
